Assay [1] deals with LEGO organoid PTCC (PTEN-/-; TP53-/-; CDKN2A-/-; CDKN2B-/-). The assay can be described thus: bioluminescence (viable cell) signal fold change after vs before treatment, normalised to DMSO (ratio); higher = more tumour cell growth / less inhibition. Particulars: 10 µM; treatment time 6 days. On the procedure:
(§1)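 Luc2-labelled iPSC-derived glioblastoma-like organoids (LEGOs, genotypes PT = PTEN-/-;TP53-/-, PTCC = plus CDKN2A/B-/-, PTN = plus NF1-/-) were treated with 10 uM drug for 6 days (applied every other day) at 37 C. Bioluminescence imaging was done before treatment and 2 days after the last dose. BLI signals were normalised to the DMSO control on the same day and then to the pre-treatment signal (N=3).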

The subject of assay [2] is LEGO organoid PTN (PTEN-/-; TP53-/-; NF1-/-). Described as above. As to conditions: 10 µM; treatment time 6 days. On the procedure: as §1

In the case of `CCCNS(=O)(=O)Nc1ncnc(OCCOc2ncc(Br)cn2)c1-c1ccc(Br)cc1` [Macitentan], the bioluminescence came to 0.835 in assay [1] and 0.938 in assay [2].

As for `CCN(CC)C(=O)[C@]1(c2ccccc2)C[C@@H]1CN.Cl` [Milnacipran hydrochloride], the bioluminescence in assay [1] came out at 1.02; in assay [2], 2.39.

As for `O=C1CCc2ccc(OCCCCN3CCN(c4cccc(Cl)c4Cl)CC3)cc2N1` [Aripiprazole], the bioluminescence in assay [1] is 0.382; in assay [2], 0.284.

As for `C[C@@H](c1ncncc1F)[C@](O)(Cn1cncn1)c1ccc(F)cc1F` [Voriconazole], the values for the bioluminescence in assay [1] and in assay [2] were 0.587 and 1.46, respectively.

Take `CC(C)(S)[C@@H](N)C(=O)O` [d-penicillamin]: the bioluminescence in assay [1] worked out at 0.914; in assay [2], 1.11.

On to `CN(C)CC(c1ccc(O)cc1)C1(O)CCCCC1` (configuration not stated) [Desvenlafaxine], for which the results for the bioluminescence in assay [1] and in assay [2] were 1.07 and 0.36, respectively.

As to `CNS(=O)(=O)Cc1ccc2[nH]cc(CCN(C)C)c2c1.O=C(O)CCC(=O)O` [Sumatriptan succinate], the bioluminescence in assay [1] amounted to 0.433; in assay [2], 1.05.

As to `COc1cccc2c1C(=O)c1c(O)c3c(c(O)c1C2=O)C[C@@](O)(C(=O)CO)C[C@@H]3O[C@H]1C[C@H](N)[C@@H](O)[C@H](C)O1.Cl` [Epirubicin hydrochloride], the figures for the bioluminescence in assay [1] and in assay [2] were 0 and 0.00894, respectively.

On to `O=C(O)Cc1ccccc1Nc1c(Cl)cccc1Cl` [Diclofenac], for which the bioluminescence in assay [1] and in assay [2] was 1.13 in each case.

With `CS(=O)(=O)CCNCc1ccc(-c2ccc3ncnc(Nc4ccc(OCc5cccc(F)c5)c(Cl)c4)c3c2)o1.Cc1ccc(S(=O)(=O)O)cc1.Cc1ccc(S(=O)(=O)O)cc1` [Lapatinib Ditosylate], the bioluminescence in assay [1] worked out at 1.03; in assay [2] it was 0.778.

As to `COc1ccc([C@@H]2CC(=O)c3c(O)cc(O[C@@H]4O[C@H](CO[C@@H]5O[C@@H](C)[C@H](O)[C@@H](O)[C@H]5O)[C@@H](O)[C@H](O)[C@H]4O)cc3O2)cc1O` [Hesperidin], the bioluminescence in assay [1] was 0.805; in assay [2], 1.75.

Consider `CCCCS(=O)(=O)N[C@@H](Cc1ccc(OCCCCC2CCNCC2)cc1)C(=O)O` [Tirofiban], for which the bioluminescence in assay [1] was 1.21; in assay [2] it was 0.848.

Regarding `Cl.OC(CCN1CCCCC1)(c1ccccc1)C1CCCCC1` (racemic) [DL-trihexyphenidyl hydrochloride], the figures for the bioluminescence in assay [1] and in assay [2] were 0.966 and 0.496, respectively.

Take `C[C@H]1C[C@@H]2[C@H]([C@@H](O)C[C@@]3(C)[C@H]2CC[C@]3(O)C(=O)CO)[C@@]2(C)C=CC(=O)C=C12` [Methylprednisolone]: the bioluminescence in assay [1] turned out to be 0.882; in assay [2] it was 1.17.

`Nc1ccn([C@@H]2O[C@H](CO)[C@@H](O)[C@@H]2O)c(=O)n1` [Cytarabine]: the bioluminescence in assay [1] was found to be 1.15; in assay [2], 0.51.

For the compound `CC1=C(/C=C/C(C)=C/C=C/C(C)=C/C(=O)O)C(C)(C)CCC1` [Tretinoin], the values for the bioluminescence in assay [1] and in assay [2] were 0.531 and 1.41, respectively.

For `COc1cc2c(cc1OC)C(=O)C(CC1CCN(Cc3ccccc3)CC1)C2` (configuration not stated) [Donepezil], the bioluminescence in assay [1] was 0.645; in assay [2] it was 1.1.

In the case of `Cc1c(C)c2c(c(C)c1O)CC[C@@](C)(CCC[C@H](C)CCC[C@H](C)CCCC(C)C)O2` [α-Vitamin E], the figures for the bioluminescence in assay [1] and in assay [2] were 1.41 and 2.48, respectively.

With `CCC1=C[C@@H]2CN(C1)Cc1c([nH]c3ccccc13)[C@@](C(=O)OC)(c1cc3c(cc1OC)N(C)[C@H]1[C@@](O)(C(=O)OC)[C@H](OC(C)=O)[C@]4(CC)C=CCN5CC[C@]31[C@@H]54)C2.O=C(O)[C@H](O)[C@@H](O)C(=O)O.O=C(O)[C@H](O)[C@@H](O)C(=O)O` [Vinorelbine Tartrate], the bioluminescence in assay [1] worked out at 1.06; in assay [2] it was 0.805.

With `CSCC[C@@H](N)C(=O)O` [Methionine], the bioluminescence came to 0.816 in assay [1] and 1.35 in assay [2].

Take `Cc1ccccc1C(OCCN(C)C)c1ccccc1.O=C(O)CC(O)(CC(=O)O)C(=O)O` (configuration not stated) [Orphenadrine Citrate]: the bioluminescence worked out at 2.65 in assay [1] and 0.98 in assay [2].

For `CCOc1nc2cccc(C(=O)OC(C)OC(=O)OC3CCCCC3)c2n1Cc1ccc(-c2ccccc2-c2nn[nH]n2)cc1` (configuration not stated) [Candesartan Cilexetil], the bioluminescence in assay [1] came out at 1.17; in assay [2] it was 1.04.

Take `CC(=O)OCC(=O)[C@@]1(O)[C@H](C)C[C@H]2[C@@H]3CCC4=CC(=O)C=C[C@]4(C)[C@@]3(F)[C@@H](O)C[C@@]21C` [Dexamethason acetate]: the bioluminescence turned out to be 0.467 in assay [1] and 1.53 in assay [2].

`CCCN(CCc1cccs1)[C@H]1CCc2c(O)cccc2C1` [Rotigotine]: the bioluminescence in assay [1] amounted to 2.02; in assay [2], 1.77.

`COc1ccccc1Oc1c(NS(=O)(=O)c2ccc(C(C)(C)C)cc2)nc(-c2ncccn2)nc1OCCO` [Bosentan]: the bioluminescence in assay [1] is 1.68; in assay [2], 1.28.

Take `CCc1cccc2c3c([nH]c12)C(CC)(CC(=O)O)OCC3` (configuration not stated) [Etodolac]: the results for the bioluminescence in assay [1] and in assay [2] were 0.917 and 1.19, respectively.

The values above are taken from the supplement of paper PMC10811239.
